Among the test systems are HCT-15 colon; HT29 colon; SNB-75 CNS; SNB-19 CNS; U251 CNS; PC-3 prostate; SK-MEL-5 melanoma; UACC-62 melanoma; LOX IMVI melanoma; SK-MEL-28 melanoma; SK-MEL-2 melanoma; EKVX NSCLC; UO-31 renal; ACHN renal; CAKI-1 renal; CCRF-CEM leukemia; MOLT-4 leukemia; SN12C renal; TK-10 renal; A498 renal.
Experiment in all cases: NCI-60 one-dose screen, 48 h (100 = growth as untreated, 0 = no growth, -100 = all killed)
Common to all, as to conditions: 10 µM unless noted

This is part of a sample that, as a whole, favours compounds with a hit. Of some 83,000 tested, about 20% had one in any assay.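 48-hour exposure, single concentration, 96-well plates; percent growth endpoint where 0 means no net growth. Active: below 10.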 A number with no mark means an inactive call. Calls of active or inactive are those of the source.

Regarding `Nc1nc(SCc2cccnc2)c2ncn(C3OC(CO)C(O)C3O)c2n1` (stereo not given), the growth in the test on HCT-15 colon is 102%; with HT29 colon it was 106%; with SNB-75 CNS, 101%; in the test on SNB-19 CNS, 98.7%; with U251 CNS, 98.3%; with PC-3 prostate, 89.4%. Besides, the growth in the test with SK-MEL-5 melanoma is 99.5%; in the test on UACC-62 melanoma it was 84.8%; with LOX IMVI melanoma it was 102%; in the test on SK-MEL-28 melanoma it was 111%; with SK-MEL-2 melanoma, 109%; in the test with EKVX NSCLC it was 101%. The growth in the test on UO-31 renal is 72.7%; with ACHN renal it was 92.2%; with CAKI-1 renal it was 98.6%; in the test with CCRF-CEM leukemia, 115%; with MOLT-4 leukemia, 111%.

On to `CCOC(=O)CCN(c1c(Cl)ssc1=O)C(C)C`, for which the growth in the test on HCT-15 colon is 113%; in the test with HT29 colon, 102%; with SNB-75 CNS it was 97.8%; in the test with SNB-19 CNS it was 109%; with U251 CNS, 101%; in the test with PC-3 prostate, 101%. Besides, the growth in the test with SK-MEL-5 melanoma was 97.7%; in the test on UACC-62 melanoma it was 97.8%; in the test with LOX IMVI melanoma, 94.4%; with SK-MEL-28 melanoma, 93.4%; in the test with SK-MEL-2 melanoma, 96.4%; with EKVX NSCLC, 107%. Moreover, the growth with SN12C renal is 114%; with TK-10 renal, 129%; in the test with ACHN renal, 118%; with CAKI-1 renal it was 124%; with A498 renal it was 106%; in the test with CCRF-CEM leukemia it was -34.9% (active). In addition, in the test on MOLT-4 leukemia, the growth is -14.5% (active).

As for `O=C(NN1C(=O)c2cc(C(=O)O)c(C(=O)O)cc2C1=O)c1ccncc1`, the growth in the test on HCT-15 colon was 103%; in the test on HT29 colon, 108%; in the test with SNB-75 CNS, 145%; in the test on SNB-19 CNS, 106%; with U251 CNS it was 100%; in the test with PC-3 prostate, 84.6%. In addition, the growth in the test on SK-MEL-5 melanoma was 106%; in the test with UACC-62 melanoma, 92.3%; in the test on LOX IMVI melanoma, 109%; in the test on SK-MEL-28 melanoma, 94.2%; in the test on SK-MEL-2 melanoma it was 104%; in the test on EKVX NSCLC, 108%. The growth with UO-31 renal is 112%; in the test on TK-10 renal it was 88.4%; with ACHN renal it was 102%; in the test on A498 renal, 112%; in the test on CCRF-CEM leukemia, 103%; with MOLT-4 leukemia, 98.6%.

For `COc1cccc(-c2nc(-c3ccc(N)cc3)co2)c1`, the growth in the test on HCT-15 colon is 89.8%; with HT29 colon, 87.2%; in the test with SNB-75 CNS, 116%; with SNB-19 CNS, 113%; with U251 CNS it was 92.2%; in the test on PC-3 prostate, 98.2%. Moreover, the growth with SK-MEL-5 melanoma was 85.9%; with UACC-62 melanoma, 90.3%; with LOX IMVI melanoma, 97%; in the test on SK-MEL-28 melanoma, 111%; in the test with SK-MEL-2 melanoma it was 99.8%; with EKVX NSCLC it was 102%. Moreover, the growth with SN12C renal was 95.2%; with TK-10 renal, 109%; with ACHN renal, 106%; in the test with CAKI-1 renal it was 94.7%; in the test on A498 renal, 100%; in the test with MOLT-4 leukemia, 81.8%.

Regarding `O=C(N/N=C/c1ccc(Cl)cc1Cl)c1ccccc1Nc1cccc(C(F)(F)F)c1`, the growth in the test on HCT-15 colon is 72.5%; in the test on HT29 colon, 86.7%; with SNB-75 CNS it was 78%; with SNB-19 CNS it was 76.1%; in the test with U251 CNS, 22.4%; with PC-3 prostate, 60.5%. The growth was 53.5% with SK-MEL-5 melanoma; 65.6% in the test on UACC-62 melanoma; 50% with LOX IMVI melanoma; 92.2% in the test with SK-MEL-28 melanoma; 54.9% in the test with SK-MEL-2 melanoma; 53.3% in the test with SN12C renal. Also, the growth is 25.7% in the test with UO-31 renal; 106% in the test with TK-10 renal; 35.9% in the test with ACHN renal; 55.5% with CAKI-1 renal; -7.44% (active) in the test with A498 renal; 32.4% in the test on CCRF-CEM leukemia. For the same molecule, in the test on MOLT-4 leukemia, the growth is 55.8%.

In the case of `COc1ccc(NC(=O)c2ccc(-c3ccccc3)cc2)c(C(N)=O)c1`, the growth in the test on HCT-15 colon was 97.1%; in the test on HT29 colon it was 99.9%; in the test on SNB-75 CNS, 112%; in the test with SNB-19 CNS, 94.2%; with U251 CNS, 98.4%; in the test with PC-3 prostate, 93.1%. In addition, the growth in the test on SK-MEL-5 melanoma was 101%; in the test with UACC-62 melanoma it was 91.5%; in the test with LOX IMVI melanoma, 96.6%; in the test on SK-MEL-28 melanoma, 108%; in the test with SK-MEL-2 melanoma, 99.6%; in the test with SN12C renal, 96.6%. For the same molecule, the growth in the test on UO-31 renal is 79.6%; with TK-10 renal, 118%; with ACHN renal, 102%; with CAKI-1 renal it was 103%; in the test with A498 renal it was 97%; in the test on CCRF-CEM leukemia it was 90%. For the same molecule, in the test on MOLT-4 leukemia, the growth is 84.6%.

For `COCCOCCOCCOCCOc1ccc2c(c1)C(=O)c1nc3ncccc3c(=O)n1-2`, the growth with HCT-15 colon is -95.6% (active); in the test on HT29 colon, -39.3% (active); in the test with SNB-75 CNS it was -61.1% (active); in the test on SNB-19 CNS, -87% (active); in the test on U251 CNS, -63.6% (active); in the test with PC-3 prostate it was -8.58% (active). In addition, the growth with SK-MEL-5 melanoma is -100% (active); with UACC-62 melanoma, -97.2% (active); in the test on LOX IMVI melanoma, -87.7% (active); in the test on SK-MEL-28 melanoma it was -75.3% (active); in the test with SK-MEL-2 melanoma, 6.22% (active); in the test with EKVX NSCLC it was 10.5%. Further, the growth was -7.56% (active) in the test with UO-31 renal; -77.4% (active) in the test with TK-10 renal; -19.5% (active) with ACHN renal; -100% (active) with A498 renal; 5.42% (active) in the test on CCRF-CEM leukemia; -28.7% (active) in the test with MOLT-4 leukemia.

For `CCCCCCCCCCOC(C)=O`, the growth was 107% with HCT-15 colon; 106% in the test with HT29 colon; 80.7% in the test on SNB-75 CNS; 108% in the test on SNB-19 CNS; 108% in the test with U251 CNS; 93.4% in the test on PC-3 prostate. The growth was 107% in the test with SK-MEL-5 melanoma; 103% in the test with UACC-62 melanoma; 108% in the test on LOX IMVI melanoma; 110% in the test with SK-MEL-28 melanoma; 116% in the test on SK-MEL-2 melanoma; 103% in the test on SN12C renal. Further, the growth with UO-31 renal was 89%; in the test on TK-10 renal it was 116%; in the test on ACHN renal it was 98.8%; in the test with CAKI-1 renal, 79.8%; in the test on MOLT-4 leukemia it was 103%.
